Like-named read-outs stand apart in the source and are kept apart here. Among all 13,000 compounds or so, about 3,200 (25%) showed an effect of 50% or more. The list shows a part of the results.
System: P. falciparum stage V gametocytes
Set-up: BacTiter-Glo ATP luminescence viability of purified stage V gametocytes in 384-well plates, per cent inhibition versus DMSO
Details: 48 h, 5 µM, inhibitor

SMILES	% Inhibition [%]	% Inhibition (% Inhibition) [%]
CCCCCCCn1c(=O)c(C(=O)Nc2c(C)cccc2C)c(O)c2ccccc21 [TCMDC-124465]	13.41	
Cc1cccc2[nH]c(-c3ccc(-c4cccc(CN5CCN(CCO)CC5)c4)cc3)nc12 [TCMDC-133029]	-7.664	
CC(C)(C)COC(=O)c1ccc(NC(=O)N[C@@H](Cc2ccc(O)cc2)C(=O)NC2CCN(Cc3ccc(O)cc3)C2)cc1 (stereo partly drawn) [TCMDC-135356]	-84.6	
CN(c1ccc(C(=O)N[C@@H](CCC(=O)O)C(=O)O)cc1)S(=O)(=O)c1ccc2nc(N)[nH]c(=O)c2c1 [TCMDC-137344]	2.989	
O=C(/C=C/c1ccc([N+](=O)[O-])cc1)N1CCC(NS(=O)(=O)c2ccc(F)cc2)CC1 [TCMDC-139441]	26.45	
C=CCn1c(=N)c(C(=O)NCc2ccc(F)cc2)cc2c(=O)n3cccc(C)c3nc21 [TCMDC-125128]	82.89	
CCN(CCCN1CCCCC1)c1cc(C)nc(Nc2ccc3c(c2)CCC3)n1 [TCMDC-132443]	-21.7	
COc1ccc(-c2cccc(NC(=O)c3cccc(F)c3)c2)cc1CN1CCCN(C)CC1 [TCMDC-132619]	89.96	
COc1ccc(Nc2nccc(N3CCC(NS(=O)(=O)c4ccc(NC(C)=O)cc4)C3)n2)cc1 (stereo not drawn) [TCMDC-133608]	-25.9	
CO/N=C(\C)c1ccc2c(c1)CCN(CCC1CCC(NC(=O)/C=C/c3ccc(F)cc3)CC1)CC2 (stereo not drawn) [TCMDC-139922]	-74.19	
COc1ccc(-c2cnc3[nH]cc(-c4ccc(CCC(=O)O)cc4)c3c2)cn1 [TCMDC-136240]	35.75	
O=C(NC(CCCN1CCC(c2ccccc2)CC1)c1ccc(Cl)c(Cl)c1)c1cc(C(F)(F)F)cc(C(F)(F)F)c1 (stereo not drawn) [TCMDC-141900]	23.85	
CC(C)CCNC(=O)c1cnc2c(O)cccc2c1Nc1cccc(NC(=O)c2ccc(F)cc2)c1.O=C(O)C(F)(F)F [TCMDC-139606]	111.5	
OCc1ccc2nc3c(cc2c1)-c1cccc2cccc-3c12 [TCMDC-137756]	2.597	
Cc1cccc2nc(-c3cccc(-c4ccc(CNCc5cccc(N)c5)cc4)c3)[nH]c12.O=C(O)C(F)(F)F [TCMDC-132930]	-5.493	
Cc1cc(OCCCN2CCC(NS(=O)(=O)c3ccc(Cl)c(Cl)c3)C2)c2ccccc2n1 (stereo not drawn) [TCMDC-136282]	-6.813	
Cc1cccc2[nH]c(-c3cccc(-c4cccc(NC(=O)c5csnn5)c4)c3)nc12 [TCMDC-136904]	82.61	
CCOC(=O)c1c(C)n(-c2ccc(Cl)cc2)c2ccc(OC(=O)C=Cc3ccccc3)cc12 [TCMDC-125715]	-42.41	

SMILES	% Inhibition [%]	% Inhibition (% Inhibition) [%]
COCc1nc(N)nc(N)c1-c1ccc(Cl)c(Cl)c1 [TCMDC-137373]	-9.797	
CC(C)CNCc1cccc(-c2cccc(CN(CCCN3CCN(C)CC3)C(=O)/C=C/c3ccccc3)c2)c1 [TCMDC-140541]	106.7	
O=C(Nc1ccccc1Br)N[C@@H]1CCN(c2ccnc3ccccc23)C1 [TCMDC-141572]	52.9	
Cc1cc(NC(=O)CCCN2CCN(c3cccc(Cl)c3Cl)CC2)ccc1N1CCN(C(C)C)CC1 [TCMDC-136696]	-18.49	
CC(C)Nc1ccc(Nc2ccnc3cc4ccccc4cc23)cc1 [TCMDC-123916]	-35.26	
COc1cccc(CN2CCN(C(c3ccccc3)c3ccccc3)CC2)c1O [TCMDC-125556]	-14.13	
O=C(NCC1CCN(Cc2cccc(C(F)(F)F)c2)C1)c1cc(-c2cccc(Cl)c2)cs1 (stereo not drawn) [TCMDC-134485]	50.21	
O=C(Nc1nc(-c2ccccn2)cc2ccccc12)c1cccc(Cl)c1 [TCMDC-123886]	116.1	
O=C(Nc1ccc(Cn2ncc(N3CCCNCC3)c(Cl)c2=O)cc1)Nc1ccc(-c2ccccc2)cc1 [TCMDC-141927]		-25.81
O=S(=O)(NC1=NCCC1)c1cccc(Nc2nc(C(F)(F)F)nc3ccccc23)c1 [TCMDC-124821]	-4.384	
CN1CCC(c2cc3c(cc2Br)CCN3C(=O)Nc2ccc(-c3ccncc3)c(Cl)c2)CC1 [TCMDC-139228]	3.26	
O=C(CSc1ccccn1)Nc1c(F)cccc1F [TCMDC-123935]	16.99	
CC(C)c1sc(N2CCN(C)CC2)nc1C(=O)NCCc1ccc(Br)cc1 [TCMDC-134294]	2.102	
CN(Cc1ccncc1)C(Cc1ccccc1)C1CCN(Cc2ccc(O)c(Cl)c2)CC1 (stereo not drawn) [TCMDC-124648]	-12.77	
CC(C)CNC(=O)c1cncc(-c2ccc(CN3CCC(N4CCCC4)CC3)cc2)c1 [TCMDC-134236]	32.19	
CCn1c(/C=C/c2cc(Br)ccc2O)nc2ccccc2c1=O [TCMDC-124092]	7.095	
O=C(Nc1ccc(Cn2ncc(N3CCCNCC3)c(Cl)c2=O)cc1)Nc1ccc(-c2ccccc2)cc1 [TCMDC-141928]		-32.1
NC12CC3CC(CC(C3)C1)C2 [TCMDC-125869]	6.577	

From publication PMC4552634, “A New Set of Chemical Starting Points with Plasmodium falciparum Transmission-Blocking Potential for Antimalarial Drug Discovery” (PLoS ONE, 2015)
